Inconclusive results are not listed. The source made the active and inactive calls. Unless noted, calls follow the shape of the dose curve; as a rule, active = well fitted curve in the direction sought with a large enough effect; inconclusive = small, poorly fitted or top-dose-only effect, or another doubt; inactive = no such curve, though single readings can be large; an effect the other way counts as inactive or inconclusive.
Key:
[1] = molecular target: Guanine nucleotide-binding protein G(i) subunit alpha-1 (Homo sapiens) (UniProt P63096); assay: qHTS Assay for Inhibitors of RGS12 GoLoco Motif Activity (Green Fluorophore) (AID 879); settings: Galphai1/FITC-RGS12 GoLoco peptide, fluorescence polarization; series mostly up to 57.1 µM;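 also: 0% = labeled peptide with Gαi1 and full inhibition = labeled peptide alone without protein; negative values mean loss of peptide binding seen as reduced polarization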
Method in brief: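 Fluorescence polarization assay: 50 nM Gαi1 with 10 nM FITC-labeled RGS12 GoLoco peptide in 10 mM Tris pH 7.5, 150 mM NaCl, 0.1 mM GDP, 0.05% NP40, 10 min at room temperature with compound.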

[2] = qHTS Assay for Identification of Small Molecule Antagonists for NFkB Signaling Pathway (AID 895; active = well fitted inhibition curve with a large enough effect in the signal ratio, with a control signal flat, not every such curve was filed as active; the % refers to the signal ratio; also: % is scaled to controls: 0 for no effect and ±100 for the full control effect); settings: NFkB beta-lactamase reporter cells, FRET ratio 460/530; series mostly up to 38.3 µM
Method in brief: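 ME-180 NFkB-bla cells (beta-lactamase under NFkB response element), plated overnight, treated with compound then 10 pM TNF alpha (about EC50) for 5 hrs at 37 C. LiveBLAzer FRET read at 460/530 nm emission, 405 nm excitation.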

[3] = qHTS Assay for Identification of Small Molecule Agonists for Thrombopoietin (TPO) Signaling Pathway (AID 917); settings: TPO signaling pathway reporter cells, agonist qHTS; series mostly up to 38.5 µM; also: % is scaled to controls: 0 for no effect and ±100 for the full control effect
Method in brief: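 IL-3-dependent murine pro-B Ba/F3 cells, stably transfected with human TPO receptor and GpIIb-promoter luciferase, are incubated 24 hrs at 37 C with test compound and 26 pM TPO; luciferase signal is read after 10 min at room temperature.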

[4] = molecular target: Pyruvate kinase (Leishmania mexicana) (UniProt Q27686); assay: qHTS Validation Assay for Inhibitors of Leishmania Mexicana Pyruvate Kinase (AID 945);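 also: 0% = DMSO only neutral control wells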; settings: purified L. mexicana pyruvate kinase, enzyme activity, E451W mutant enzyme; series mostly up to 57.5 µM
Method in brief: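 Luminescent ATP detection (PKLight) after a 1 h room-temperature reaction of 0.2 nM LmPYK E451W mutant with 0.5 mM PEP and 0.1 mM ADP at pH 7.2. Activity is normalized to DMSO-only control wells.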

[5] = molecular target: Alpha-galactosidase (Coffea arabica) (UniProt Q42656); assay: Counterscreen for Glucocerebrosidase Inhibitors: qHTS Assay for Coffee Bean alpha-Galactosidase at pH 4.5 (AID 957); settings: purified coffee bean alpha-galactosidase, fluorogenic substrate; series mostly up to 76.9 µM;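 also: plate controls were enzyme alone for no effect and no enzyme for full effect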
Method in brief: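 Coffee bean alpha-galactosidase 2 nM, substrate 4-MU-alpha-Gal 80 uM, pH 4.5 citrate/Tween-20, 20 min RT. Cpd titration 0.7 nM–77 uM. Stop pH 10, fluorescence 365/440 nm; Hill-equation AC50.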

[6] = molecular target: Alpha-galactosidase A (Homo sapiens) (UniProt P06280); assay: Counterscreen for Glucocerebrosidase Inhibitors: qHTS Assay for Human alpha-Galactosidase at pH 4.5 (AID 992); settings: purified enzyme, fluorogenic substrate; series mostly up to 76.9 µM; also: 0% is about no effect
Method in brief: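 Read-out is 4-methylumbelliferone fluorescence (365 nm excitation, 440 nm emission) after a pH 10 NaOH/glycine stop. Reactions held 2 nM enzyme and 80 uM substrate at pH 4.5 for 20 min at room temperature.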

[7] = molecular target: Alpha-galactosidase (Coffea arabica) (UniProt Q42656); assay: Counterscreen for Glucocerebrosidase Inhibitors: qHTS Assay for Coffee Bean alpha-Galactosidase at pH 5.9 (AID 998); settings: coffee bean alpha-galactosidase enzyme assay; series mostly up to 76.9 µM;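 also: plate controls were uninhibited enzyme for no effect and no-enzyme basal signal for full effect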
Method in brief: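 Green coffee bean enzyme (2 nM) with 4-methylumbelliferyl alpha-D-galactopyranoside (80 uM) in 50 mM citric acid, 0.005% Tween-20, pH 5.9, 20 min at room temperature; compounds 0.7 nM–77 uM. Stopped at pH 10, fluorescence Ex365/Em440; Hill-fit AC50.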

[8] = S16 Schwann cell PMP22 intronic element beta-lactamase assay (AID 624044; calls by dose curve; also: potency is read from the fitted curve at half-maximal effect; nearly all actives have a fitted effect of over 15% in size); settings: S16 rat Schwann cells, PMP22 element beta-lactamase FRET, 24 h; series mostly up to 38.3 µM
Method in brief: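 Rat S16 Schwann cells with beta-Lac driven by a PMP22 intronic element, compound-treated 24 h at 37 °C. LiveBLAzer FRET B/G read: 460 nm normalized to potassium clavulanate vs DMSO; 535 nm FRET as viability; concentration-effect curves classified.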

[9] = Cell Viability - BJ (AID 421; calls by dose curve;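 also: potency is read from the fitted curve at half-maximal effect; cells exposed to compound for 40 hours at 37 °C before readout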); settings: BJ fibroblast viability, qHTS
Method in brief: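 Quantitative HTS: ATP depletion in BJ cells after 40 hr compound exposure in complete culture medium, detected with CellTiter-Glo; AC50 from standard Hill fits.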

[10] = Cell Viability - Jurkat (AID 426;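 active = dose-dependent loss of cell ATP signal giving a full or clear fitted curve, ranked by lower potency value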; also: potency is read from the fitted curve at half-maximal effect); settings: qHTS
Method in brief: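 qHTS, 1536-well; Jurkat E6-1, 5000 cells/well, complete medium; cpd 40 hr, 37 °C; CellTiter-Glo 20 min RT; luminescence. AC50 by Hill fit.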

[11] = Cell Viability - Hek293 (AID 427;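 active = compounds whose dose-response curve shows a full or clear partial loss of cell viability, called from curve shape rather than a numeric limit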;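 also: potency is read from the fitted curve at half-maximal effect; cells exposed to compound for 40 hours at 37 °C before reading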); settings: qHTS
Method in brief: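 AC50 values derive from Hill-modelled concentration-response of ATP-based luminescence, normalized between DMSO-only and 100 uM tamoxifen controls. Cells were exposed in complete culture medium for 40 hr at 37 °C before detection.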

[12] = Cell Viability - HepG2 (AID 433; calls by dose curve;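 also: potency is read from the fitted curve at half-maximal effect; potency for ATP loss meaning cytotoxicity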); settings: qHTS
Method in brief: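 In this qHTS format, a 40 h, 37 °C compound incubation of HepG2 cells in complete medium precedes a 20 min CellTiter-Glo step at room temperature. Tamoxifen and doxorubicin serve as positive controls; Hill-equation fits yield AC50.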

[13] = Cell Viability - SK-N-SH (AID 435; calls by dose curve;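 also: potency is read from the fitted curve at half-maximal effect; compound exposure lasted 40 h at 37 °C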); settings: SK-N-SH neuroblastoma cell viability qHTS
Method in brief: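 Human neuroblastoma line, 40 h exposure at 37 °C, ATP quantified via luciferase luminescence; DMSO and 100 uM tamoxifen define 0 and 100% inhibition for AC50 fitting.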

[14] = Cell Viability - N2a (AID 540); settings: N2a mouse neuroblastoma cell viability; at 92.2 µM (top of the series);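 also: plate controls were DMSO alone for no effect and tamoxifen control for full effect; nearly all actives have a fitted effect of over 45% in size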
Method in brief: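 Luminescent ATP signal (CellTiter-Glo, 20 min at room temperature) served as the viability read-out after N2a cells were treated with compounds for 40 hours at 37 °C. Concentration-response data were fitted to the Hill equation for AC50.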

[15] = Cell Viability - NIH 3T3 (AID 541); settings: NIH 3T3 cell viability, qHTS; at 92.2 µM (top of the series);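 also: plate controls were DMSO alone for no effect and tamoxifen positive control for full effect; nearly all actives have a fitted effect of over 25% in size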
Method in brief: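 Luminescent ATP signal (CellTiter-Glo) served as the viability read-out after NIH 3T3 cells were exposed to compounds over a concentration range for 40 hr at 37 °C. Hill-equation modelling of concentration-response data gave AC50.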

[16] = Cell Viability - HUV-EC-C (AID 542); settings: HUV-EC-C endothelial cell viability, qHTS; series mostly up to 92.2 µM; also: % is scaled to controls: 0 for no effect and ±100 for the full control effect; nearly all actives have a fitted effect of over 35% in size
Method in brief: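 qHTS cytotoxicity: HUV-EC-C, 1000 cells/well, 5 hr settle, compound 40 hr 37 °C, CellTiter-Glo, luminescence. AC50 via Hill equation.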

[17] = Cell Viability - H-4-II-E (AID 543); settings: H-4-II-E rat hepatoma viability; series mostly up to 92.2 µM; also: % is scaled to controls: 0 for no effect and ±100 for the full control effect; nearly all actives have a fitted effect of over 35% in size
Method in brief: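 Luminescent ATP signal (CellTiter-Glo) served as the viability read-out, with cytotoxicity seen as a concentration-dependent ATP drop. Cells were treated for 40 hours in complete medium. AC50 values derive from Hill-equation modelling.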

[18] = Cell Viability - SH-SY5Y (AID 544); settings: SH-SY5Y neuroblastoma cell viability; series mostly up to 92.2 µM;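 also: 0% = DMSO alone and -100% = 100 µM tamoxifen; nearly all actives have a fitted effect of over 55% in size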
Method in brief: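 Luminescent ATP read-out (CellTiter-Glo) measures loss of viable SH-SY5Y neuroblastoma cells after 40 hr compound exposure at 37 °C. AC50 values derive from standard Hill modelling of qHTS concentration-response data.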

[19] = Cell Viability - Renal Proximal Tubule (AID 545); settings: renal proximal tubule cells viability; series mostly up to 91.7 µM;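 also: 0% = DMSO only and -100% = 100 µM tamoxifen; nearly all actives have a fitted effect of over 40% in size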
Method in brief: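 In this qHTS format, normal rat kidney-derived proximal tubule cells in complete culture medium receive compound titrations, then sit 40 hours at 37 °C before luciferase-based ATP quantitation; potency is reported as AC50 from concentration-response curves.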

[20] = qHTS Assay for Identification of Small Molecule Inducers of Hypoxia Response (AID 2120; active = well fitted curve in the direction sought with a large enough effect in the signal ratio, with a control signal flat, not every such curve was filed as active; the % refers to the signal ratio; also: 0% is about no effect); settings: hypoxia response reporter cells, beta-lactamase ratio readout; series mostly up to 104 µM
Method in brief: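 ME-180 HRE-bla cells plated in Opti-MEM/0.5% dialyzed FBS, rested 4-5 h, then dosed with compound titrations by pin tool. After 17 h at 37 degrees C, CCF4 dye loaded 2.5 h at RT; 460/530 nm ratio gave %Activity and AC50.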

Alpha-galactosidase (Coffea arabica), sequence (Q42656 whole entry, looked up): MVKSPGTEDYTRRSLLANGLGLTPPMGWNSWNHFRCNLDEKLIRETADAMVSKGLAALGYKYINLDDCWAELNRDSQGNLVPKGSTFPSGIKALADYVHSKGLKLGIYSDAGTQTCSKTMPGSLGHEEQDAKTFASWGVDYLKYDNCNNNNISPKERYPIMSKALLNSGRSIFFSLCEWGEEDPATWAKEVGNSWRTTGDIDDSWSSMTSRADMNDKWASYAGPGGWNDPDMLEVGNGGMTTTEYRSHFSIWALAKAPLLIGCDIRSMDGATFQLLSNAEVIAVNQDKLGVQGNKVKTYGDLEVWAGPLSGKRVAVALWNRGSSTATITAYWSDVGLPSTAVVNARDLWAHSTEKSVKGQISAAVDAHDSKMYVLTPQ
Guanine nucleotide-binding protein G(i) subunit alpha-1 (Homo sapiens), sequence (P63096 whole entry, looked up): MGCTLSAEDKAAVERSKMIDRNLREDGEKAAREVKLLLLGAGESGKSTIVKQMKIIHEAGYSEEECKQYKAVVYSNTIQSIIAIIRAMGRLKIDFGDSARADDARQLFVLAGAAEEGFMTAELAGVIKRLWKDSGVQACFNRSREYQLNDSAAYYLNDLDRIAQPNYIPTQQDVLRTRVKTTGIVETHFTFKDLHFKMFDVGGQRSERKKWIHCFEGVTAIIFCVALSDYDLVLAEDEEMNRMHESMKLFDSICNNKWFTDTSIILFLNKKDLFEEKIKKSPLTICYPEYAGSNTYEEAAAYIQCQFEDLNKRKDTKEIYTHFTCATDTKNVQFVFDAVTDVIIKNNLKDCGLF
Pyruvate kinase (Leishmania mexicana), sequence (Q27686 2-499 E452W): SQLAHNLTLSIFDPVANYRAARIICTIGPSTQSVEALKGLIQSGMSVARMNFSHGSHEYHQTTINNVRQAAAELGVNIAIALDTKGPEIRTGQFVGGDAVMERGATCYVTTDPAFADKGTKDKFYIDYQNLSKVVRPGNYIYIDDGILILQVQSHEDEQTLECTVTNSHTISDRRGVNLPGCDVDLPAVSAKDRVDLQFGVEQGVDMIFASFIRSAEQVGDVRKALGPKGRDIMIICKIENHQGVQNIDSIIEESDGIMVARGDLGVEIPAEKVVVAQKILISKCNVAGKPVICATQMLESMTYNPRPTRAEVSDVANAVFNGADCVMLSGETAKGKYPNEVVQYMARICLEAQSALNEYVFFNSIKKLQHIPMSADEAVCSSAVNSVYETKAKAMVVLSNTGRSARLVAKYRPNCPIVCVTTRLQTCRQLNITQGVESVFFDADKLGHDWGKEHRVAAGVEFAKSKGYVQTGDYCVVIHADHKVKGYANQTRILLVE
Alpha-galactosidase A (Homo sapiens), sequence (P06280 whole entry, looked up): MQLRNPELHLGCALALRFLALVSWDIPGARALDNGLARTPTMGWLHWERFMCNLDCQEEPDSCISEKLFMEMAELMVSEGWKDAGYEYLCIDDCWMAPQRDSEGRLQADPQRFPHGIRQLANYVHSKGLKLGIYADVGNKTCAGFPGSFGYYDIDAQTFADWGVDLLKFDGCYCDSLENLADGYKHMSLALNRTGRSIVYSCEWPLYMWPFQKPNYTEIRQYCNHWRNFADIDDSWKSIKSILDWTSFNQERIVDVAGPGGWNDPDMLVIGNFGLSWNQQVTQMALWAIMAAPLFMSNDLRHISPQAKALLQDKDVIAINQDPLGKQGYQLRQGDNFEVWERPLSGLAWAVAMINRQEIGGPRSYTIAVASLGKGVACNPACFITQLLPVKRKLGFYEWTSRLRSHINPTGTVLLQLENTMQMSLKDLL

CN1CC[C@@]23CCCC[C@@H]2[C@@H]1Cc1ccc(O)cc13
inactive: outcome [1] | Potency [2] | outcome [3] | outcome [4] | outcome [5] | outcome [6] | outcome [7]

Oc1cc[c]([Hg][Cl])cc1
active: Potency [8] 2.24 µM

CCOc1cc(C=O)ccc1O
inactive: Potency [9] > 92 µM | Potency [10] > 92 µM | Potency [11] > 92 µM | Potency [12] > 92 µM | Potency [13] > 92 µM | activity change, negative = cytotoxicity [14] -1.75% | activity change, negative = cytotoxicity [15] 1.57% | outcome [16] | outcome [17] | outcome [18] | outcome [19] | outcome [20]

From PubChem BioAssay (NCATS)
